Screening results as filed in PubChem.
Only some compounds are listed: those with a hit (about 3.2% of all), similar ones and a draw of the others.
AMA1-RON2 inh = disrupts binding of P. falciparum AMA1 to RON2; AlphaScreen AMA1-biotinylated RON2 peptide binding; Potency, µM (series often up to 58.2 µM), without a hit: at the top dose activity change, negative = inhibition, actives largely listed as inhibitors; 360,000 tested, 0.2% active; AID 720542;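 further: 0% = vehicle wells and -100% = peptide control; nearly all actives have a fitted effect of over 45% in size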
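AMA1 (3D7) with his tag at 25 nM final met compounds first, then biotinylated RON2 peptide at 25 nM; detection used donor plus acceptor beads, 10 µg/mL apiece, read by AlphaScreen after 30 min at room temperature.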
LmPK inh = blocks Leishmania mexicana pyruvate kinase activity. Q27686. purified LmPK, Kinase-Glo ATP luminescence, 1 h. Potency, µM (series often up to 57.5 µM), without a hit: at the top dose activity change, negative = inhibition, actives largely listed as inhibitors. 290,000 tested, 0.37% active
Target sequence (Q27686 whole entry, looked up): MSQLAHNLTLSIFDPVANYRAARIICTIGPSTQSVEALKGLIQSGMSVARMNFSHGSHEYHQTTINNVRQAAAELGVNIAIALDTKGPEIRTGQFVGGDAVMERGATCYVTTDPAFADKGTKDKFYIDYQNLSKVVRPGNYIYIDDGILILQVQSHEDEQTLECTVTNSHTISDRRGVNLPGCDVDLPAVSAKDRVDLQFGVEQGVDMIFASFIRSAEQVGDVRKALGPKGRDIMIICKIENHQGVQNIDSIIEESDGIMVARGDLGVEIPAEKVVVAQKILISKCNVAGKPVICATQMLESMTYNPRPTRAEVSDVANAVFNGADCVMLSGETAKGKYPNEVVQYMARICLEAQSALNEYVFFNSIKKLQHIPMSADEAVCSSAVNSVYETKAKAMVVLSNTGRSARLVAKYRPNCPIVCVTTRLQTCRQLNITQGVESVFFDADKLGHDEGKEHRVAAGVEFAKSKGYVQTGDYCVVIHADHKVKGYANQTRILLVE
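qHTS format; LmPK 0.1 nM; substrates PEP 0.5 mM and ADP 0.1 mM. One-hour room-temperature incubation, then coupled luciferase luminescence; 0.5 nM enzyme wells mark activation.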
Sm TGR block = S. mansoni TGR enzyme inhibition; Q962Y6; purified TGR, DTNB reduction, TNB absorbance 405 nm; Potency, µM (top dose mostly 114 µM), for inactives: at the highest dose activity change, negative = inhibition, most hits filed as inhibitors; 360,000 tested, 3% active; further: nearly all actives have a fitted effect of over 60% in size
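Kinetic colorimetric format: TGR-catalysed, NADPH-driven DTNB reduction monitored via TNB absorbance. Enzyme dispensed at 20 nM; compound exposure 15 min at room temperature before reaction start.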
Tb PYK inh = blocks Trypanosoma brucei pyruvate kinase; AID 624173; 410,000 tested, 0.12% active; Q57TT1; TbPYK enzyme, Kinase-Glo Plus ATP luminescence, 45 min; Potency, µM (doses to about 76.8 µM), inactives show top-dose activity, negative = inhibition, hits mostly inhibitors; further: nearly all actives have a fitted effect of over 50% in size
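Screened from lowest to highest concentration, compounds were pinned into TbPYK/substrate mixtures, and ADP (130 uM final) was added. Plates sat at room temperature for 45 min prior to Kinase-Glo Plus detection by luminescence.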
RE007 growth inh = less growth of the S. pombe RE007 Vpr strain. S. pombe RE007 Vpr strain, BacTiter-Glo ATP luminescence, 24 h. 360,000 tested, 0.21% active. Potency, µM (series often up to 92.2 µM), for the others: at the top dose activity change, negative = less growth, usual class: inhibitors; active means well fitted falling curve with a large enough effect; inconclusive means small, poorly fitted or top-dose-only effect; inactive means no such curve, though single readings can be large or run the other way; further: nearly all actives have a fitted effect of over 50% in size
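Fission yeast RE007 carrying one integrated HIV-1 vpr copy, seeded at OD 0.01 in PMG+AL medium with 23 nL pinned compound. Grown 24 h at 30 degrees; viability read by BacTiter-Glo luminescence after 5 min.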
Starred values were filed as active, the others as inactive; ? = inconclusive; . = no result given; [ ] = dose if it differs, or a comment. Unless noted, the call rests on the fitted dose curve; in most records, active means well fitted curve in the direction sought with a large enough effect; inconclusive means small, poorly fitted or top-dose-only effect, or another doubt; inactive means no such curve, though single readings can be large; an effect the other way counts as inactive or inconclusive. Unless noted, on the % scale 0 is the no-effect control and ±100 the full control effect; potency means the concentration at half of the fitted maximal effect.

SMILES | AMA1-RON2 inh | LmPK inh | Sm TGR block | Tb PYK inh | RE007 growth inh
COc1cc(OC)c(NC(=O)N2CCc3c([nH]c4ccccc34)C2c2ccccc2F)cc1Cl (stereo not drawn) | . | . | 13% | 2% | .
COc1ccc(-c2onc(C)c2C)cc1S(=O)(=O)Nc1ccc(OC(F)(F)F)cc1 | . | . | -2% | -7% | .
CCOc1ccc2[nH]c(=O)c(C(c3nnnn3C3CCCCC3)N3CCN(C)CC3)cc2c1 (stereo not drawn) | 14% | 1% | ? | 2% | 10%
Cc1ccc(-n2c(=O)[nH]c3cc(C(=O)NCc4ccccc4)ccc3c2=O)cc1 | . | . | -7% | -1% | .
CC1(c2nnc(Cc3ccccc3)o2)CC(c2ccc(Br)cc2)=NO1 (stereo not drawn) | 37% | . | . | 1% | -17%
CN(C)c1ccc(CNC(=O)c2cc3ccccn3n2)cc1 | . | . | 2% | -5% | .
COc1ccc2c(c1)cc1c(=O)n(CC(=O)NC(C)C)nc(C)n12 | . | . | -3% | -8% | .
CCN1C(=O)/C(=c2\sc3nc(=O)c(Cc4ccccc4)nn3c2=O)c2ccccc21 | -4% | -20% | 3.5µM* | -21% | -20%
CCCN1C(=O)S/C(=C/c2ccc(N3CCOCC3)o2)C1=O | -6% | -2% | 1.4µM* | -22% | ?
CCn1c(=O)cc(OCC(=O)N2CCN(c3ccc(C)cc3)C(C)C2)c2ccccc21 (stereo not drawn) | . | . | -9% | -9% | .
CCC(=O)N(CCC(c1ccco1)c1ccccc1OC)Cc1cccs1 (stereo not drawn) | -17% | -1% | 18µM* | . | 6%[3.69 µM]
C#CCOc1ccc(-c2nnc(Nc3cccc(C)c3)c3ccccc23)cc1 | . | . | 0% | -8% | .
Cc1cccc(C(c2sc3nc(-c4ccco4)nn3c2O)N2CCOCC2)c1 (stereo not drawn) | . | . | 5% | 1% | .
CCN(CC)S(=O)(=O)c1ccc(C(=O)NCC(c2cccs2)N2CCOCC2)cc1 (stereo not drawn) | 26% | -1% | -8% | 3% | 10%
CCOC(=O)N1CCN(Cc2nc3cc(NC(=O)c4ccco4)ccc3n2C)CC1 | 8% | 4% | 50µM* | 0% | 6%
Cc1cc(O)c(C(c2ccccc2)N2CCN(C)CC2)c(=O)n1Cc1ccco1 (stereo not drawn) | . | . | 5.6µM* | 17% | .
CCN(CC)C(=O)c1ccc(NC(=O)c2cccc(S(=O)(=O)N3CCN(C)CC3)c2)cc1 | -10% | -2% | 5% | -2% | 3%
CCOC(=O)N1CCC(NC(=O)CS(=O)Cc2nc(-c3ccc(Cl)cc3)oc2C)CC1 (stereo not drawn) | 3% | 0% | 40µM* | 10% | 1%
CC1(c2nnc(-c3cccc(Cl)c3)o2)CC(c2cccc([N+](=O)[O-])c2)=NO1 (stereo not drawn) | -4% | -3% | 45µM* | -1% | 8%
CCC1(c2ccccc2)C(=O)N(C(=O)OC(C)(C)C)N1C(=O)OC(C)(C)C (stereo not drawn) | -7% | . | -25% | -5% | -9%
CCN(CC)c1ccc(NS(=O)(=O)c2cc3[nH]c(=O)c(=O)[nH]c3cc2C)c(C)c1 | . | . | 35µM* | -26% | .
O=[N+]([O-])c1cccc(-c2nc(-c3ccccn3)no2)c1 | 5% | ? | -2% | -5% | -25%
COc1ccc(OC)c(NC(=O)Cn2c(=O)cc(-c3ccccc3)c3c(C)nn(C)c32)c1 | . | . | -6% | -8% | .
CCCCN(Cc1cc2cc(OC)ccc2[nH]c1=O)C(=O)c1ccco1 | -4% | 10% | 45µM* | -19% | -7%
CCOc1cc(C(=O)Nc2cc(C)ccn2)cc(OCC)c1OCC | 11% | 4% | -9% | 2% | -20%
SMILES | AMA1-RON2 inh | LmPK inh | Sm TGR block | Tb PYK inh | RE007 growth inh
COc1ccc(C(C)=O)cc1COC(=O)CNC(=O)c1ccc(Cl)cc1 | 2% | 0% | 3.2µM* | 4% | -12%
Cc1c(C(=O)O)cccc1-c1ccc(/C=C2/NC(=O)N(c3ccccc3)C2=O)o1 | 11% | -5% | -27% | 7% | -17%
CNc1ccc(Br)cc(C(=O)/C=C/c2ccc(Cl)cc2Cl)c1=O | -22% | -1% | 3.5µM* | -4% | 3%
Cc1ccc(-c2nc3ccc(C(=O)O)cc3nc2-c2ccc(C)cc2)cc1 | 5% | 7% | 8% | -2% | 2%
Cc1cccc(NC(=O)c2cc(-c3ccco3)nc3ccccc23)n1 | ? | 1% | 20µM* | -11% | -10%
COc1ccc(N2CCN(C(=O)c3cc(-c4cc(OC)ccc4OC)nc4ccccc34)CC2)cc1 | 5µM* | 2% | -2% | -8% | 19%
COc1ccc(-c2nc3ccccc3c(=O)o2)cc1 | -27% | 18µM* | 6% | 2% | ?
O=C(c1cc2nc(-c3ccco3)cc(C(F)(F)F)n2n1)N1CCN(c2ccccc2)CC1 | 0% | 3% | ? | -2% | 17%
O=C(NC1CC(=O)N(c2ccc(F)cc2)C1)C(c1ccccc1)c1ccccc1 (stereo not drawn) | . | . | 6% | 1% | .
Cc1nn(-c2ccccc2)c(-n2cccc2)c1C(=O)NCCCN1CCN(c2ccccc2F)CC1 | . | . | 4% | 3% | .
Cc1ccccc1CS(=O)(=O)Cc1ccc(C(=O)NCCc2ccc(Cl)cc2)o1 | . | . | -6% | 1%[15.4 µM] | .
O=C1C(Cl)=C(N2CCCC2)C(=O)N1c1ccc(F)cc1 | 20% | -6% | 50µM* | -11% | -7%
Cc1ccc(NC(=O)CN2C(=O)N/C(=C/c3ccco3)C2=O)cc1 | 9% | -3% | 50µM* | -6% | -11%
Cc1cccc(NC(=O)C(NS(=O)(=O)c2cccc3nsnc23)c2ccccc2)c1C (stereo not drawn) | . | . | 8% | -1% | .
CC1CCN(C(=O)CSc2ccc(-c3ccccc3)nn2)CC1 | -2% | -13% | 20µM* | 0% | -27%
Cc1cc(C(F)(F)F)nc(SCc2ccc(C(=O)O)o2)n1 | 0% | 3% | 14µM* | -3% | -9%
Cc1ccc(Cl)cc1NC(=O)Nc1nnc(N2CCCC(C)C2)s1 (stereo not drawn) | . | . | 27% | 2% | .
COc1ccc(OC)c(-n2c(-c3ccc(O)cc3O)n[nH]c2=S)c1 | 64% | 8.9µM* | -3% | ? | -4%
O=S(=O)(N=C1C=CC(=NS(=O)(=O)c2ccccc2)c2ccccc21)c1ccccc1 | -11% | . | . | -5% | -11%
CCN(CC)C(=O)c1sc2nc(-c3cccs3)cc(-c3cccs3)c2c1N | 39% | 7% | 89µM* | -16% | -10%
COc1cc(CN2CCN(Cc3ccco3)CC2)cc(OC)c1 | 20% | 2% | -14% | 23% | 2%
Clc1ccccc1CN1CCN(/N=C/C=C\c2ccco2)CC1 | 10µM* | 4% | 50µM* | -8% | -11%
COc1ccc(OC)c(C2CC(=O)N3CN(c4cccc(Cl)c4)CSC3=C2C#N)c1 (stereo not drawn) | -7% | 5% | 50µM* | ? | -11%
O=C(O)CC12CC3CC(C1)CC(n1ncc(NCc4ccccc4Cl)c(Cl)c1=O)(C3)C2 | 0% | -7% | -5% | 1% | 0%
Cc1nnsc1C(=O)Oc1ccc(C#N)cc1 | . | . | 16µM* | 3% | .
